A549 viability – Nrf2 qHTS screen for inhibitors: counterscreen for cytotoxicity; 0.16% of 390,000 active; Potency, µM (top dose mostly 46 µM), without a hit: top-dose activity change, negative = cytotoxicity, usual class: inhibitors; A549 ARE-Fluc cells, CellTiter-Fluor viability, 18-24 h; further: on the % scale 0 is the no-effect control and ±100 the full control effect
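A549 ARE-Fluc cells in 5% FBS OPTI-MEM, 5000 cells/well, rested 2 h then exposed to compounds in concentration-response for 18-24 h at 37 °C. Viability by CellTiter-Fluor fluorescence (Ex 405/Em 525) after 30 min; luciferase luminescence (BugLite, 15 min, RT) read afterwards.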
ELG1 repair inh – qHTS screen for small molecules that inhibit ELG1-dependent DNA repair in human embryonic kidney (HEK293T) cells expressing luciferase-tagged ELG1 | 2.3% of 330,000 active | Potency, µM (doses to about 46.1 µM), inactives show at the top dose activity change, negative = inhibition, actives largely listed as inhibitors | HEK293T ELG1-luciferase reporter, luminescence, 16 h; DNA damage induced by 5-fluorouridine; further: on the % scale 0 is the no-effect control and ±100 the full control effect; nearly all actives have a fitted effect of over 55% in size
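Reporter activity after DNA damage by 5-fluorouridine is monitored. Compound-treated cells incubate 16 hr at 37 °C, then ONE-Glo is added for 30 min before luminescence reading.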
mIDH1 inhibitor – qHTS for Inhibitors of mutant isocitrate dehydrogenase 1 (IDH1): qHTS; Isocitrate dehydrogenase [NADP] cytoplasmic (Homo sapiens), O75874; IDH1-R132H enzyme, NADPH consumption, diaphorase/resazurin fluorescence; Potency, µM (top dose mostly 76.6 µM), for inactives: at the highest dose activity change, negative = inhibition, most hits filed as inhibitors; 0.093% of 390,000 active; AID 602179, 2012; further: on the % scale 0 is the no-effect control and ±100 the full control effect; nearly all actives have a fitted effect of over 65% in size
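IDH1-R132H (0.5 ug/mL dispensed) in pH 7.5 Tris buffer was preincubated 30 min with compound, then given a substrate mix of 0.016 mM NADPH and 2 mM alpha-KG for 80 min at room temperature; remaining NADPH was read by diaphorase/resazurin fluorescence.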
Nrf2 block – Nrf2 qHTS screen for inhibitors. A549 ARE-Fluc reporter, luciferase luminescence, 18-24 h. Potency, µM (titrated, usually from 46 µM), for inactives: at the highest dose activity change, negative = inhibition, most hits filed as inhibitors. 2.1% of 360,000 active. AID 504444, 2011; further: on the % scale 0 is the no-effect control and ±100 the full control effect; nearly all actives have a fitted effect of over 60% in size
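Quantitative HTS in A549 cells stably bearing an antioxidant response element-firefly luciferase construct. Inhibition of Nrf2-driven transcription was scored by luminescence after 18-24 h of compound exposure at 37 °C.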
Nrf2 ARE act – qHTS of Nrf2 Activators | AREc32 ARE-luciferase reporter (MCF7-derived line), luminescence, 24 h | Potency, µM (series often up to 46.1 µM), without a hit: at the highest dose activation, most hits filed as activators | 0.31% of 410,000 active; further: % of control where 0% means no effect; nearly all actives have a fitted effect of over 65% in size
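Quantitative high-throughput format: AREc32 reporter cells, 1000 per well, received compound by pin transfer and were incubated 24 hr at 37 deg C, 5% CO2, before Steady-Glo luminescence detection.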
ELG1 FLuc counter – qHTS screen for small molecules that inhibit ELG1-dependent DNA repair: Hit Confirmation in Cell-Based Luciferin Assay; 3% of 350 active; Potency, µM (highest dose often 46.1 µM), for the others: at the highest dose activity change, negative = inhibition, hits mostly inhibitors; shares compounds with ELG1 repair inh; cell-free firefly luciferase luminescence counter-screen, ViewLux; further: on the % scale 0 is the no-effect control and ±100 the full control effect
ELG1-Luc inh – HTS assay for small molecules that inhibit ELG1-dependent DNA repair in human embryonic kidney (HEK293T) cells expressing luciferase-tagged ELG1: Hit Confirmation. shares compounds with ELG1 repair inh. HEK293T ELG1-luciferase levels, luminescence; cells co-treated with 5-fluorouridine. Potency, µM (series often up to 46.1 µM), for inactives: at the highest dose activity change, negative = inhibition, actives largely listed as inhibitors. 68% of 670 active. AID 624248, 2012; further: on the % scale 0 is the no-effect control and ±100 the full control effect; nearly all actives have a fitted effect of over 55% in size
ELG1-Luc MMS – confirmation of human ELG1 repair inhibitors, MMS stimulated. HEK293T luciferase-tagged ELG1 level, MMS stimulated. 53% of 670 active. shares compounds with ELG1 repair inh. Potency, µM (top dose mostly 46.1 µM), inactives show top-dose activity change, negative = inhibition, usual class: inhibitors; further: on the % scale 0 is the no-effect control and ±100 the full control effect; nearly all actives have a fitted effect of over 60% in size
ELG1 5-FU – qHTS screen for small molecules that inhibit ELG1-dependent DNA repair: Hit Confirmation with 5FU Viability; shares compounds with ELG1 repair inh; cell viability with 5-FU, ELG1-dependent repair; Potency, µM (top dose mostly 46.1 µM), for inactives: top-dose activity change, negative = viability loss, usual class: cytotoxic; 670 tested, under 10 active; AID 624250, 2012;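 further: ELG1-luc HEK293T cells cotreated with 5-fluorouridine at 10 µM final; viability measured 16 h after compound addition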
ELG1 MMS viab – qHTS screen for small molecules that inhibit ELG1-dependent DNA repair: Hit Confirmation with MMS Viability; shares compounds with ELG1 repair inh; Cell viability with MMS, ELG1-dependent DNA repair; Potency, µM (top dose mostly 46.1 µM), inactives show at the highest dose activity change, negative = viability loss, actives largely listed as cytotoxic; 33% of 670 active;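 further: ELG1-luc HEK293T cells co-treated with 10 µM MMS; viability read 16 h after compound addition; on the % scale 0 is the no-effect control and ±100 the full control effect; nearly all actives have a fitted effect of over 60% in size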
ELG1 unstim viab – qHTS screen for small molecules that inhibit ELG1-dependent DNA repair: Hit Confirmation with Unstimulated Viability Assay. shares compounds with ELG1 repair inh. cell viability counter-screen, unstimulated, luminescence. Potency, µM (titrated, usually from 45.9 µM), inactives show top-dose activity change, negative = loss of viability, hits mostly cytotoxic. 8% of 900 active. AID 624252, 2012;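 further: compound exposure lasted 16 hours before reading; on the % scale 0 is the no-effect control and ±100 the full control effect; nearly all actives have a fitted effect of over 55% in size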
FLuc biochem – qHTS screen for small molecules that inhibit ELG1-dependent DNA repair: Hit Confirmation in Biochemical Luciferin Assay | AID 624253, 2012 | 10% of 350 active | purified firefly luciferase, luminescence counter-screen | Potency, µM (highest dose often 57.5 µM), for the others: top-dose activity, negative = inhibition, most hits filed as inhibitors | shares compounds with ELG1 repair inh; further: on the % scale 0 is the no-effect control and ±100 the full control effect
The depositor's hits bear a star; u = inconclusive; x = no result given; [ ] = remark or other dose. Shown are actives, neighbours in structure and some others; about 3.8% of the full set was active somewhere. The call rests on the fitted dose curve; in most records, active means well fitted curve in the direction sought with a large enough effect; inconclusive means small, poorly fitted or top-dose-only effect, or another doubt; inactive means no such curve, though single readings can be large; an effect the other way counts as inactive or inconclusive. Potency means the concentration at half of the fitted maximal effect.

SMILES	A549 viability	ELG1 repair inh	mIDH1 inhibitor	Nrf2 block	Nrf2 ARE act	ELG1 FLuc counter	ELG1-Luc inh	ELG1-Luc MMS	ELG1 5-FU	ELG1 MMS viab	ELG1 unstim viab	FLuc biochem
CC(C)(C)OC(=O)C[C@H]1C/C=C\C[C@@H](CC(=O)N[C@H](CO)Cc2ccccc2)C(=O)N2CCC[C@H]2COC1=O	-4%	u	-11%	-17%	-1%	x	x	x	x	x	x	x
CCOC(=O)N1CCN(C(=O)c2cnn3c(C(F)F)cc(-c4ccc(C)cc4)nc23)CC1	-2%	3.7µM*	5%	x	0%	x	3.5µM*	5%	u	-8%	u	x
Cc1nn(C)c2c1c(-c1ccccc1)cc(=O)n2CC(=O)NC(C)c1ccccc1 (stereo not drawn)	1%	x	7%	u	1%	x	x	x	x	x	x	x
Cc1cc(=O)oc2cc(OCC(=O)N3CCN(C(=O)C4COc5ccccc5O4)CC3)ccc12 (stereo not drawn)	0%	1.2µM*	-11%	-20%	0%	x	2.2µM*	u	u	u	-8%	x
Cn1ccc2cc(S(=O)(=O)N3CCCN(C(=O)Nc4ccccc4Br)CC3)ccc21	-1%	x	-3%	x	0%	x	x	x	x	x	x	x
O=C1c2ccccc2N2C(=O)c3ccccc3[C@H]2N1c1ccccc1	-12%	u	0%	x	-1%	-9%	20µM*	u	3%	-17%	-12%	-1%
O=S(=O)(c1cc(F)ccc1F)N1CCN(c2ncnc3ccccc23)CC1	-18%	4.6µM*	-4%	12µM*	0%	x	6.3µM*	2.2µM*	-14%	2.5µM*	u	x
COc1cccc2oc(-c3ccccc3)cc(=O)c12	x	x	x	x	x	x	x	x	x	x	u	x
CC(=O)N1CCCc2cc(S(=O)(=O)N(C)CC(=O)Nc3cccc(Cl)c3C)ccc21	-1%	x	45%	x	0%	x	x	x	x	x	x	x
CCCn1c(CNC(=O)c2ccc(F)cc2)nc2ccccc21	2%	x	-5%	-3%[9.27 µM]	0%	x	x	x	x	x	x	x
CCCc1cc(=O)oc2cc(OCC(=O)N3CCN(C(=O)C4COc5ccccc5O4)CC3)ccc12 (stereo not drawn)	6%	3.7µM*	6%	10%	0%	x	3.1µM*	u	u	-8%	u	x
Cc1cccc(C(=O)NC(C(=O)Nc2ccc(S(=O)(=O)Nc3nccs3)cc2)C(C)C)c1 (stereo not drawn)	0%	x	-2%	7%	-2%	x	x	x	x	x	x	x
O=C(O)CSC1=NS(=O)(=O)c2ccccc21	1%	x	x	-3%	x	x	x	x	x	x	x	x
COc1ccc(OC)c(CNC(=O)c2nn(C)c3c2CS(=O)(=O)c2ccccc2-3)c1	6%	3.3µM*	-8%	-15%	0%	x	11µM*	25%	9%	-9%	u	x
Cc1cc(NC(=O)CCc2nc3cccnc3n2Cc2cccs2)ccc1Br	2%	x	3%	-17%	6%	x	x	x	x	x	x	x
C(=C\c1c[nH]c2ccccc12)/c1ccc2ccccc2n1	x	x	x	x	x	-39%	x	x	x	x	u	0.12µM*
COCC(C)OC(=O)c1c(N)n(CC(C)C)c2nc3ccccc3nc12 (stereo not drawn)	9%	3.7µM*	2%	-19%	2%	x	5µM*	-20%	u	0%	-1%	x
CCC(C)NC(=O)CSc1nc2n[nH]c(C)c2c(=N)n1-c1cc(Cl)ccc1C (stereo not drawn)	4%	x	-19%	x	3%	x	x	x	x	x	x	x
O=C(Cn1ncc2c3ccccc3n(Cc3cccc(Cl)c3)c2c1=O)Nc1ccc(F)cc1F	3%	x	-12%	7%	-1%	x	x	x	x	x	x	x
COc1ccc(OC[C@@H](O)CNC(=O)c2cccc3c2C(=O)c2ccc(-c4ccc(F)cc4OCc4ccccc4)cc2S3(=O)=O)cc1	1%	2.3µM*	0%	-27%	0%	x	3.1µM*	5%	u	u	0%	x
COc1cccc2c1C(=O)/C(=C\c1ccc(N(C)C)cc1)C2	x	x	x	x	x	x	x	x	x	x	u	x
Cc1ccc(N(C)C(=O)c2cc(S(=O)(=O)N3CCCCC3)c[nH]2)cc1	2%	3.7µM*	6%	6%	-2%	x	u	3%	-5%	-4%	-14%	x
COc1cc(F)c(S(=O)(=O)N2CCN(S(=O)(=O)c3ccco3)CC2)c(F)c1	-4%	x	x	9%	x	x	x	x	x	x	x	x
O=C(CNC(=O)OCc1ccccc1)NC1CCCCCC1	u	-3%	7%	8%	0%	x	x	x	x	x	x	x

Bioassay records as filed in PubChem BioAssay.
